A selection: hits, their analogues and other compounds. The true share with any hit is near 1.2%.
RGS8-Gao reg: modulates binding of RGS8 to human Galphao; multiplexed bead flow cytometry; actives lie on both sides; response (percent of control binding), % at 10 µM; 220,000 compounds, 0.34% hits; P09471; in the data active means response below about 60% or above about 140%; inactive means in between;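 further: Galphao activated as the GDP aluminium fluoride complex binding bead-coupled RGS8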
Target sequence (P09471 whole entry, looked up): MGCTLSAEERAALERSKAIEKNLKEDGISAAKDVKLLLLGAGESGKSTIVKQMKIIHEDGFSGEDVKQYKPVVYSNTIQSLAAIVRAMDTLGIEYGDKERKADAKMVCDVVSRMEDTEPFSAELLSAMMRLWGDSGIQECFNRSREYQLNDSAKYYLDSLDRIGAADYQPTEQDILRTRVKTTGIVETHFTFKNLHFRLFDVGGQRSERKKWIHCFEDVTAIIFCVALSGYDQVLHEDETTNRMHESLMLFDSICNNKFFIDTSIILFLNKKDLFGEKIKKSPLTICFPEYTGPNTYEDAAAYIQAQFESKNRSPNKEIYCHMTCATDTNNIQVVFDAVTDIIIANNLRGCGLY
RGS16-Gao HTS: RGS16-Galphao interaction regulator (human); bead-based flow cytometry RGS16-Galphao binding, fluorescence; actives lie on both sides; 220,000 compounds, 0.38% hits; binding response (% of control), % at 10 µM; O15492+P09471; AID 1441;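 further: Galphao activated by GDP with aluminum fluoride before binding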
Target sequence (O15492 whole entry, looked up): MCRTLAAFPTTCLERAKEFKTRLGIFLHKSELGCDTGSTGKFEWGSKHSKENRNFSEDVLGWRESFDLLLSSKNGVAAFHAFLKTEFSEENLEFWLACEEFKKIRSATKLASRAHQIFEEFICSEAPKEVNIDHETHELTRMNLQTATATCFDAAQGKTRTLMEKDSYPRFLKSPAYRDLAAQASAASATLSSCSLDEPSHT
Target sequence (P09471 whole entry, looked up): as the sequence (P09471 whole entry, looked up) above
GSH bead fluor: GSH bead compound fluorescence profile; fluorescence (KMESF) at 10 µM; 190,000 compounds, 0.25% hits; GSH beads flow cytometry, compound fluorescence 488/530 nm; hits give high values; AID 1776; in the data active means fluorescence above about 89;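 further: glutathione beads carrying GST-tagged Bcl family fusion proteins plus one bare bead set; values are compound well signal with DMSO vehicle wells as background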
RGS7-Gao reg: regulators of human RGS7-Galphao interaction | Multiplexed bead flow cytometry, RGS7-Galphao binding; actives lie on both sides | binding response (% of control), % at 10 µM | P09471 | 220,000 compounds, 0.35% hits; in the data active means binding response below about 49% or above about 150%; inconclusive means no clear call, values can overlap the other calls; inactive means in between;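 further: fluorescent Galphao held in activated GDP-AlF4 state binding bead-coupled RGS7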
RGS4-Gao reg: modulates binding of RGS4 to human Galphao. P09471. Multiplexed bead flow cytometry; actives lie on both sides. binding response (% of control), % at 10 µM. 220,000 compounds, 0.33% hits; in the data active means binding response below about 49% or above about 150%; inactive means in between;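 further: fluorescent Galphao activated with aluminum fluoride binding bead-coupled RGS4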
Avidin bead fluor: avidin bead compound fluorescence profile; Avidin beads, compound fluorescence 488/530 nm, flow cytometry; hits give high values; fluorescence (KMESF) at 10 µM; 220,000 compounds, 0.38% hits; AID 1775; in the data active means fluorescence above about 47
RGS4-Gao HTS: RGS4-Galphao interaction regulator (human); shares compounds with RGS16-Gao HTS; multiplexed bead flow cytometry, RGS–Galpha-o binding; RGS4–Galpha-o binding response, % at 10 µM; 1,600 compounds, 99% hits;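 further: fluorescently labeled Galpha-o bound to GDP with aluminium fluoride binding biotinylated RGS beads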
Biotin-avidin: counter-screen: compounds disrupting biotin binding to avidin beads; shares compounds with RGS16-Gao HTS; streptavidin beads, fluorescein-biotin binding, flow cytometry; inhibition, % at 10 µM; 1,700 tested, under 10 active;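 active means inhibition above 50%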;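 further: median green fluorescence of gated singlet beads compared with DMSO control wells; 0% = DMSO wells and 100% = complete loss of bead fluorescence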
RGS8-Gao confirm: confirmation of regulators of human RGS8-Galphao interaction. AID 1836. shares compounds with RGS16-Gao HTS. 1,700 compounds, 3% hits. binding response (% of control), % at 10 µM. bead-based flow cytometry RGS8-Galphao binding, fluorescence; actives lie on both sides; in the data active means binding response below about 72% or above about 130%; inactive means in between;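 further: Galphao activated as GDP AlF4 complex before binding bead RGS8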
RGS7-Gao single: confirmation of regulators of human RGS7-Galphao interaction | AID 1837 | shares compounds with RGS16-Gao HTS | 1,700 compounds, 7.8% hits | response (percent of control binding), % at 10 µM | bead-based flow cytometry RGS7-Galphao binding; actives lie on both sides; in the data active means response below about 75% or above about 130%; inactive means in between;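 further: fluorescent Galphao activated with GDP and aluminum fluoride binding bead-coupled RGS7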
RGS16-Gao conf: confirmation of regulators of human RGS16-Galphao interaction. shares compounds with RGS16-Gao HTS. bead-based flow cytometry, RGS16-Galphao binding; actives lie on both sides. response (% of control binding), % at 10 µM. 1,700 compounds, 4% hits. AID 1838; in the data active means response below about 74% or above about 130%; inactive means in between;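 further: Galphao activated as the GDP aluminium fluoride complex binding bead-coupled RGS16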
RGS4-Gao single: confirmation of regulators of human RGS4-Galphao interaction; RGS4-Galphao binding, multiplexed bead flow cytometry; actives lie on both sides; 1,700 compounds, 4% hits; AID 1840; binding response (% of control), % at 10 µM; shares compounds with RGS16-Gao HTS; in the data active means binding response below about 74% or above about 130%; inactive means in between
RGS19-Gao single: confirmation of regulators of human RGS19-Galphao interaction; shares compounds with RGS16-Gao HTS; bead-based flow cytometry RGS19-Galphao binding; actives lie on both sides; response (percent of control binding), % at 10 µM; 1,700 compounds, 5% hits; in the data active means response below about 50% or above about 160%; inactive means in between;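 further: 100% = no compound control and 0% = blank background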
Numbers without * were called inactive; i = inactive; ? = inconclusive; / = no result shown; [ ] = remark or other dose. Unless noted, how the calls were made is not given here.

SMILES	RGS8-Gao reg	RGS16-Gao HTS	GSH bead fluor	RGS7-Gao reg	RGS4-Gao reg	Avidin bead fluor	RGS4-Gao HTS	Biotin-avidin	RGS8-Gao confirm	RGS7-Gao single	RGS16-Gao conf	RGS4-Gao single	RGS19-Gao single
CC(=O)Nc1cc(ON=C(C)C)cc([N+](=O)[O-])c1	111	153	13	97	98	5	/	/	/	/	/	/	/
O=C(Nc1cccc(C(F)(F)F)c1)n1cc(-c2ccccn2)c(N2CCOCC2)n1	106	105	10	101	103	26	/	/	/	/	/	/	/
Cc1cc(NS(=O)(=O)c2ccc(NC(NC(=O)C(C(F)(F)F)C(F)(F)F)(C(F)(F)F)C(F)(F)F)cc2)no1	80	40	15	155*[activator]	101	3	101*	-2	95	98	99	98	97
O=C(CSc1nnc(Cc2ccccc2)o1)N1CCCc2ccccc21	99	/	43	98	93	/	/	-1	100	105	101	101	83
CC(C)COc1ncnc2c1sc1nc3c(cc12)COC(C)(C)C3	130	206*[activator]	/	?	224*[activator]	75*	/	-1	102	100	101	100	92
CCc1nc(C)ccc1OC(=O)C12CC3CC(CC(C3)C1)C2	99	101	11	100	101	21	/	/	/	/	/	/	/
Cc1cc(C)cc(NC(=S)NCCN(C2CCCCC2)C2CCCC2)c1	101	104	11	106	104	5	/	/	/	/	/	/	/
Cc1ccc(-c2nc(-c3ccccc3)no2)cc1	104	107	27	98	105	6	/	/	/	/	/	/	/
CCc1c(C(=O)Nc2ccccc2)c(C)[nH]c(=S)c1C#N	69	-59*	8	102	99	6	99*	2	81	130*[activator]	79	100	84
CSCCC(NC(=O)C1CCCCC1)c1nc2ccccc2[nH]1 (stereo not drawn)	/	/	/	/	147	/	/	-1	101	104	102	105	149
O=C(O)C1CCCCC1C(=O)Nc1cc(Cl)ccc1Cl (stereo not drawn)	59*	99	30	49*	87	5	87*	1	100	102	101	102	105
Cc1sc(Cc2nc(O)cs2)nc1-c1ccccc1	102	99	20	98	100	11	/	/	/	/	/	/	/
Cc1c(/C=N/NC(=O)c2cccnc2)c2ccccc2n1Cc1ccccc1	106	115	22	154*[activator]	120	8	120*	3	103	124	106	114	111
CCCCCCCC[n+]1c(C)n(-c2ccccc2)c2ccc(NC(C)=O)cc21	99	97	13	?	99	9	/	/	/	/	/	/	/
O=S1(=O)[C@H]2C[C@@H]3C=C[C@]2(CN1Cc1ccc(C(F)(F)F)cc1)O3	83	100	/	?	99	12	/	0	101	88	97	95	80
Cc1nc(Cl)c(C(=O)NCCC(C)C)c(C)c1[N+](=O)[O-]	115	178*[activator]	8	107	105	7	105*	1	97	95	96	96	80
O=C(CN1CCN(Cc2ccccc2F)C1=O)NCCc1ccc(Cl)cc1	100	102	27	159*[activator]	107	60*	107*	-1	100	103	99	98	99
COc1ccc(OCCOC(=O)c2cccc(-n3cnnn3)c2)cc1	29*	4.0*	19	17*	15*	-1	/	1	101	97	101	100	93
CCOC(=O)N1CCN(C(=O)Cn2nc(-c3ccc(Cl)cc3)ccc2=O)CC1	94	79	34	98	99	12	/	/	/	/	/	/	/
O=C(NCCN=C1NS(=O)(=O)c2ccccc21)c1ccncc1	114	125	10	163*[activator]	148	72*	148*	-1	101	98	101	101	100
Cc1cc(NC(=O)c2cc3cccc([N+](=O)[O-])c3[nH]2)ccc1F	103	103	/	?	103	5	/	/	/	/	/	/	/
COc1ccccc1N1CCN(C(=O)c2c(-c3ccccc3Cl)noc2C)CC1	77	-11*	9	74	64	10	64*	0	100	101	98	98	102
COc1ccc(-n2c(C)cc(/C=C3/SC(=S)N(C)C3=O)c2C)cc1	2.9*	-2.3*	24	-5.5*	-20*	-3	/	3	99	104	98	98	103
CC(=O)OCC(=O)NCc1ccc2c(c1)OCO2	103	110	46	106	105	8	/	/	/	/	/	/	/
CSC1=N/C(=C/c2cccnc2)C(=O)N1Cc1ccccc1	12*	-5.1*	/	?	-9.4*	-2	/	0	97	95	98	100	60
SMILES	RGS8-Gao reg	RGS16-Gao HTS	GSH bead fluor	RGS7-Gao reg	RGS4-Gao reg	Avidin bead fluor	RGS4-Gao HTS	Biotin-avidin	RGS8-Gao confirm	RGS7-Gao single	RGS16-Gao conf	RGS4-Gao single	RGS19-Gao single
Cc1ccc2c(c1)N(CC(=O)OCC(=O)NCc1ccccc1)C(=O)CO2	104	111	25	102	101	10	/	/	/	/	/	/	/
O=c1c2ccccc2nnn1CSc1ccccc1	106	107	12	101	105	21	/	/	/	/	/	/	/
Cc1nn(C(=O)N2CCCCC2)c(C)c1CN1C(=O)c2ccccc2C1=O	/	/	12	/	/	/	/	0	102	105	103	103	66
CCOC(=O)c1c(C)n(CC)c2ccc(OC(=O)c3ccc([N+](=O)[O-])cc3)cc12	100	100	9	/	102	5	/	1	95	95	95	95	103
COc1cccc(NC(=O)CSc2nnc(CN3CCOCC3)n2C)c1	17*	6.3*	19	22*	31*	-1	/	1	103	102	103	102	100
CC(C)(C)c1nnc(NC(=O)CS(=O)(=O)Cc2ccccc2)s1	57*	61	17	51	86	1	86*	-1	103	102	102	101	94

Source: PubChem
